HSF1 activator: HSF-1 activators, primary screen, NIH3T3-HGL cells, MG132 stress, luminescence, single point; NIH3T3-HGL HSF-1 luciferase reporter, 8 h; 100% = twice DMSO control signal; 300,000 tested, 1.7% active; activation, % at 9 µM;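 active = mean replicate activation of at least 50% with a set share of replicates each reaching 50%; inconclusive = only one of those two conditions met; inactive = mean below 50% and too few replicates reaching it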;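 also: 0% = median of the neutral control wells and 100% = twice that signal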
TNF necrop inh: inhibitors of TNF-alpha triggered necroptosis, primary screen, cell-based, Jurkat FADD-/-, single concentration. Jurkat FADD-/- TNF necroptosis rescue, ATP luminescence, 24 h; 0 = TNF only, 100 = no-TNF cells. activation (protection from cell death), % at 10 µM. 220,000 tested, 0.068% active. AID 463075, 2010;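 active = activation, meaning protection from cell death, of at least 50% relative to plate controls; inactive = activation below 50%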;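 also: necroptosis triggered by 40 ng/mL TNF-alpha added together with compound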
L929 necroptosis: inhibitors of zVAD-triggered necroptosis, primary screen, L929 cells. viability rescue, % at 10 µM. AID 1377, 2008. L929 zVAD necroptosis rescue, ATP luminescence, 24 h; with zVAD 60 µM. 220,000 tested, 0.38% active;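 active = activation, scaled between plate controls, above about 75%, limit read from the data; inactive = activation under that limit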;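 also: 0% = zVAD with DMSO and 100% = DMSO alone without zVAD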
Hsp70 activator: Hsp70 transcriptional activators, primary screen, cell-based, HeLa, Hsp70 promoter luciferase, luminescence, 10 µM | HeLa Hsp70 promoter luciferase reporter; scaled: vehicle 0, proteasome-inhibitor control 100% | activation, % at 10 µM | 200,000 tested, 0.04% active;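 active = activation above the mean across all tested compounds plus 3 SD, cutoff set per campaign, cut at about 5.5% in these data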;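 also: 100% = MG132 at 30 µM as the positive control and 0% = DMSO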
Active calls of the source: *; ? = inconclusive; nt = no result shown. In the library only some 1.9% were active in any assay of this set; here they are far more common.

SMILES | HSF1 activator | TNF necrop inh | L929 necroptosis | Hsp70 activator
CCOCCn1c(=O)c2c(nc3n2CCN3c2ccc(CC)cc2)n(C)c1=O | -11 | nt | nt | nt
O=C(O)Cn1c2c(c3ccccc31)CSc1ccc(Cl)cc1-2 | 269* | nt | nt | nt
CN(C)C(CNC(=O)c1ccc(-c2ccccc2)cc1)c1ccccc1 (centres undefined) | 24 | nt | nt | nt
COc1cc(OC)c(NC(=O)CCNC(=O)Cn2cnc3ccccc3c2=O)cc1Cl | 51* | 0 | 1 | 0
CCOc1ccc(N(Cc2cc3cc(C)ccc3[nH]c2=O)S(=O)(=O)c2ccccc2)cc1 | 4 | nt | nt | nt
CC(C)NC(=O)c1ccc(N(Cc2ccc(Cl)cc2)S(C)(=O)=O)cc1 | 6 | nt | nt | nt
Fc1ccc(-n2nnc(-c3ncc[nH]3)n2)cc1 | 7 | nt | nt | nt
Cc1cc(C)n(CC(=O)N2CCCC(N3CCN(c4ccc(F)cc4)CC3)C2)n1 (centres undefined) | 12 | nt | nt | nt
CCC(=O)N(C(=O)CC)N1CCN(c2ccncc2S(=O)(=O)N2CCCCC2)CC1 | -19 | nt | nt | nt
CC1(C)CCCN(Cc2c(O)ccc3c(=O)c(-c4nc5ccccc5s4)c(N)oc23)C1 | 79* | 3 | 67 | nt
O=C(O)c1cc(-c2ccc(/C=N/N3C(=O)C4C5C=CC(CC5)C4C3=O)o2)ccc1Cl (centres undefined) | 12 | 0 | 5 | 0
CSC1=N/C(=C\c2ccccc2F)C(=O)S1 | -36 | -4 | 0 | 0
CC(=O)N=c1sccn1CC(=O)c1ccc([N+](=O)[O-])cc1 | 58* | -2 | 0 | 0
O=C(Nc1nccs1)c1cccc(NC(=O)C2CC2)c1 | -12 | 12 | 6 | 0
c1ccc2oc(SCc3nc4ccccc4s3)nc2c1 | 67* | 1 | 1 | 0
COc1ccc(/C=N/NC(=O)c2ccc(N(C)S(=O)(=O)c3ccccc3)cc2)c(OC)c1 | 58* | -1 | 3 | 0
COC(=O)CNC(c1ccccc1)c1cc(Br)ccc1N (centres undefined) | 74* | 0 | 1 | nt
O=C(NCc1ccc2c(c1)OCO2)C(=O)NCC1OCCN1S(=O)(=O)c1ccccc1 (centres undefined) | -9 | nt | nt | nt
O=C(Cn1cnnn1)NCc1ccccc1 | -15 | nt | nt | nt
O=C(CSc1ccc(F)cc1)Nc1ccc(Br)cc1 | 102* | 12 | 2 | 0
COc1cc(NS(=O)(=O)c2cc(C)ccc2OC)c(OC)cc1Cl | 67* | 0 | -1 | 0
CC(=O)C1=C(C)NC2(O)c3ccccc3C(=O)C12O (centres undefined) | 62* | -2 | -1 | 0
Cc1cc(/C=C(\C#N)C(=O)Nc2ccccc2)c(C)n1-c1cccnc1 | 58* | 3 | 1 | 0
CCCn1cnnc1CNC(=O)C1CCC(=O)N(CCc2ccc(OC)cc2)C1 (centres undefined) | -2 | nt | nt | nt
N#C/C(=N/Nc1ccc([N+](=O)[O-])cc1)C(=N)N1CCCCC1 | 42 | 1 | -1 | 0
SMILES | HSF1 activator | TNF necrop inh | L929 necroptosis | Hsp70 activator
N#C/C(=C/c1ccco1)c1nc2ccccc2s1 | 100* | -1 | 0 | 0
Cc1ccc(Cn2cc(S(=O)(=O)c3ccc(Cl)cc3)c(=O)c3cc(F)ccc32)cc1 | 79* | 5 | 2 | 0
COC(=O)c1sc(-c2ccc(Cl)cc2)cc1NC(=O)COCC(=O)O | 0 | 1 | 0 | nt
CCOc1ccc(C(C(=O)NCC2CCCO2)N(Cc2cccnc2)C(=O)c2snc(C(N)=O)c2N)cc1 (centres undefined) | -7 | nt | nt | nt
Clc1ccc(-c2csc(N3CCOCC3)n2)cc1 | 53* | -1 | -3 | 0
CCn1c(N)c(C(=O)NC)sc1=S | -10 | -1 | 1 | 0
Cc1nc(Nc2ccccc2)sc1-c1ccccc1 | 59* | 3 | 2 | 0
O=C(Nc1ccc(C(=O)N2CCN(c3ccccc3)CC2)cc1)C1=CSCCO1 | 13 | nt | nt | nt
COc1cc(/C=N/N(c2ccccc2)c2ccccc2)ccc1O | 11 | nt | nt | nt
O=C(NC(=S)N(CCc1ccccc1)CCc1ccccc1)c1ccco1 | 68* | 0 | -1 | 0
Cn1c(CCN2CCOCC2)nc2cc(NC(=O)COc3ccccc3)ccc21 | 68* | -3 | 0 | 0
COc1ccc(-c2ccc(C#N)c(SCC(=O)Nc3sc4c(c3C#N)CCC4)n2)cc1OC | 53* | 4 | 1 | 0
CSCCC(C)N1CCC(Oc2ccc(C(=O)N3CCCC3)cc2)CC1 (centres undefined) | -17 | nt | nt | nt
CCCCCN(C(=O)CCC(=O)OCc1ccccc1F)c1c(N)n(CCCC)c(=O)[nH]c1=O | 6 | nt | nt | nt
C=CCOc1ccc(C(=O)/C=C2/C(=O)Nc3ccccc32)cc1 | 8 | nt | nt | nt
Cc1nn(-c2ccccc2)c(N)c1C(c1ccccc1)c1c(C)nn(-c2ccccc2)c1N | 79* | 2 | 0 | 0
Cc1c(NC(=O)C(C)OC(=O)CCOc2ccccc2)c(=O)n(-c2ccccc2)n1C (centres undefined) | -6 | nt | nt | nt
C=CCOc1ccccc1C(=O)/C=C1/C(=O)Nc2ccccc21 | 113* | nt | nt | nt
CC(=O)NCCNC(=O)c1ccc(CSc2ccc(Cl)cc2)cc1 | 68* | 2 | -1 | 0
CCOC(=O)CNC(=S)N(Cc1ccco1)Cc1ccccc1Cl | -2 | nt | nt | nt
O/N=C(/CCc1ccccc1)c1ccc2c(c1)OCCO2 | 55* | -1 | -1 | 0
O=C(CN1C(=O)S/C(=C\C=C\c2ccccc2)C1=O)Nc1cccc(O)c1 | 154* | 7 | 0 | 0
Cc1ccc(OCC(=O)N2CCc3ccccc3C2)c(Br)c1 | 76* | nt | nt | nt
COc1ccc(C(=O)/C=C/C(=O)N(CC(=O)NC2CCCCC2)Cc2ccccc2OC)c(O)c1 | 38 | -15 | 14 | 0
O=C(CSc1ccc(-c2nc3ccccc3[nH]2)cn1)Nc1ccc(S(=O)(=O)NC2CC2)cc1 | 51* | 0 | 3 | 0
SMILES | HSF1 activator | TNF necrop inh | L929 necroptosis | Hsp70 activator
Cc1ccc2nc(-c3ccc(SCC(=O)Nc4ccc5c(c4)OCCO5)nc3)[nH]c2c1 | 55* | 3 | 1 | 0
CCc1cc2cc(C(=O)Nc3ccc(F)cc3)sc2s1 | 9 | 1 | 0 | 0
NC1=NC(c2ccccc2)N=C(Nc2ccccc2)N1 (centres undefined) | 16 | -8 | 0 | nt
CC(C)n1c(SCC(=O)Nc2nncs2)nnc1-c1ccco1 | -5 | nt | nt | nt
Cc1nc(Nc2ccc(C(=O)O)cc2)sc1-c1ccccc1 | 10 | -1 | 8 | 0
CCCc1cc(C(=O)N2CCC(n3nccc3NC(=O)c3ccc(OC)cc3)CC2)no1 | -6 | nt | nt | nt
O=C(COc1ncnc2ccccc12)NCCCN1CCCC1=O | 2 | -1 | 0 | 0
O=C1CSC(=S)N1/N=C/c1ccc(C(F)(F)F)cc1 | -28 | nt | nt | nt
Cc1ccc(NC(=O)CN(C)Cc2nc3ccccc3c(=O)[nH]2)c(Br)c1 | 53* | -1 | 0 | -1
CCn1c(=O)cc(OCC(=O)NCCCN2CCCC2=O)c2ccccc21 | -5 | nt | nt | nt

From PubChem
